# Measured values from PMC5540273 (PLoS ONE, 2017).
# Test system: NDR2
# Conditions: concentration: 1 μM, replicates: in singlicate; n = 1
# 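Note: KINOMEscan kinase panel screen.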
row,SMILES,%Inh
1,N#CC1(c2cccc(C(=O)Nc3cccc(Oc4ccc5nc(NC(=O)C6CC6)sc5n4)c3)c2)CC1,0%
2,O=C(Nc1n[nH]c2nc(-c3ccccc3)ccc12)C1CC1 [SB-708999],13%
3,CC(C)c1nc(-c2cccc(NS(=O)(=O)c3c(F)cccc3F)c2)c(-c2ccnc(Nc3ccc(N4CCOCC4)nc3)n2)s1.Cl [GSK1723980],0%
4,Cl.Cl.NCC(NC(=O)c1cc(-c2cccnc2)c(-c2ccnc3[nH]ccc23)s1)c1ccccc1 (stereo not shown) [GSK1323434],13%
5,COC(=O)Nc1nc2cc(Oc3ccc(NC(=O)Nc4cccc(SC)c4)cc3)ccc2[nH]1.Cl [GW697999],0%
6,O=C(Nc1n[nH]c2nc(-c3ccccc3O)ccc12)C1CC1 [SB-711880],0%
7,O=C(Nc1n[nH]c2cc(-c3cccs3)ccc12)C1CC1 [SB-731284],0%
8,O=C(Nc1c(F)cccc1F)c1cc(C(=O)c2ccccc2F)c[nH]1 [GSK1326180],2%
9,Cc1ccc(Nc2ccnc(Nc3ccc(C)c(F)c3)n2)cc1O.Cl [GW582868],0%
10,COc1cccc(-c2nc(-c3ccccc3)[nH]c2-c2ccncc2)c1 [SB-610250],0%
11,CCn1cnc2c(NCc3ccccc3)ncnc21 [SKF-96418],14%
12,Cl.Cl.NC(CNC(=O)c1cc(Br)c(-c2ccnc3[nH]ccc23)s1)c1ccccc1 (stereo not shown) [GSK1322949],95.5%
13,CN(c1ccc(F)c(NC(=O)c2cccc(OC(C)(C)C#N)c2Cl)c1)c1ccc2nc(NC(=O)C3CC3)sc2n1,29%
14,Fc1cc(Cl)ccc1Nc1ccnc2cc(-c3ccc(CN4CCOCC4)o3)ccc12 [GW560109],0%
15,COc1cc(Nc2ccnc3cc(-c4ccncc4)ccc23)cc(OC)c1OC.Cl [GW494610],0%
16,Cc1ccc(O)cc1Nc1ccnc2cc(-c3ccc(CN4CCCCC4)o3)ccc12 [GW557777],4%
17,Nc1ncc(-c2ccc3nccc(-c4ccncc4)c3c2)cc1S(=O)(=O)N1CCCCC1 [GSK1693850],2%
18,COc1ccc(C)c(Nc2ccnc(Nc3ccc(-c4cnc[nH]4)cc3)n2)c1.Cl [GW784041],0%
19,Fc1cc(Cl)ccc1Nc1ccnc2cc(-c3ccc(CN4CCSCC4)o3)ccc12 [GW560106],31%

row,SMILES,%Inh
1,Cc1ccc(NC(=O)c2ccnc(N3CCCCC3)c2)cc1-c1ccc(C(=O)NCC2CC2)cc1 [GW775610],5%
2,CCOc1nccc(-c2c(-c3ccc(F)cc3)ncn2C2CCNCC2)n1 [SB-249175],12%
3,O=C(O)C(F)(F)F.O=c1[nH]ccc2nc(N[C@@H]3CCNC3)nc(Nc3ccc4c(c3)S(=O)(=O)CC4)c12 [GSK2181306],89%
4,c1ccc(Oc2ccc(Nc3ccnc4cc(-c5ccc(CN6CCCCC6)o5)ccc34)cc2)nc1 [GW567143],0%
5,Cc1ccc(C)c(NC(=O)Nc2ccc(C)c(-c3ccc(C(=O)Nc4ccncc4)cc3)c2)c1 [GSK1398473],0%
6,Cn1cc(-c2cnc(N)c3c(-c4ccc5c(c4)CCN5C(=O)Cc4ccccc4)csc23)cn1 [GSK2593074],2%
7,O=C(O)C(F)(F)F.O=c1[nH]ccc2nc(N[C@@H]3CCNC3)nc(Nc3cc(Cl)cc(Cl)c3)c12 [GSK2188764],68%
8,Cl.O=C(Nc1ccc(Oc2ccc3[nH]c(NC(=O)c4ccco4)nc3c2)cc1)Nc1cc(C(F)(F)F)ccc1F [GW683134],0%
9,Cc1cccc(Nc2nc(NCCN)ncc2C(N)=O)c1 [GSK1292139],25%
10,CC(C)NCC(Cc1ccccc1)NC(=O)c1cc(Br)c(-c2ccnc3[nH]ccc23)s1.Cl.Cl (stereo not shown) [GSK1383281],65%
11,Nc1cccc(-c2ccc3c(N)n[nH]c3c2)c1 [GSK2193613],13%
12,COc1cc(Nc2nccc(N3CCC(NS(=O)(=O)c4ccc(NC(C)=O)cc4)CC3)n2)cc(OC)c1OC [GSK1379825],0%
13,Cc1nn2c(=O)cc(N3CCO[C@H](C)C3)nc2n1Cc1cccc(Cl)c1Cl [GSK2373693],0%
14,CN1CCN(Cc2ccc(NC(=O)Nc3ccc(N(C)c4ccnc(Nc5ccc(CS(C)(=O)=O)cc5)n4)cc3)cc2)CC1.Cl [GW827654],0%
15,COC(=O)Nc1nc2ccc(Oc3ccc(CC(=O)Nc4cc(C(F)(F)F)ccc4F)cc3)cc2[nH]1 [GW680903],0%
16,COc1ccc(C2=C(Nc3cccc(O)c3)C(=O)NC2=O)cc1 [SB-390766],0%
17,CN(C)c1ncnc2nc[nH]c12 [SKF-31736],24%
18,Cc1cc(-c2ccnc(Nc3cccc(C#N)c3)n2)cc(C)c1O [GSK1440913],12%
